Screens deposited in PubChem BioAssay by National Center for Advancing Translational Sciences (NCATS).
Abeta yeast res = compounds reversing amyloid beta toxicity in yeast. hit rate 0.063% among 410,000. yeast expressing A-beta42, growth rescue, OD600, 48 h; response scale: 0% DMSO, 100% iron-clioquinol control. Potency, µM (titrated, usually from 46.1 µM), hits mostly activators. AID 1347071; note: potency is the fitted concentration of half-maximal effect; nearly all actives have a fitted effect of over 55% in size
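Yeast A-beta toxicity model in growth medium with pinned compounds, 48 h at 30 C; growth read as absorbance at 600 nm. Normalized to FeCl3/clioquinol equimolar mix (positive) and DMSO (negative).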
mIDH1 inhibitor = human IDH1 R132H inhibition; IDH1-R132H enzyme, NADPH consumption, diaphorase/resazurin fluorescence; hit rate 0.093% among 390,000; O75874; AID 602179; Potency, µM (series often up to 76.6 µM), for the others: at the highest dose activity change, negative = inhibition, usual class: inhibitors; note: potency is the fitted concentration of half-maximal effect; % is set by controls: 0 for no effect and ±100 for the full control effect; nearly all actives have a fitted effect of over 65% in size
Target sequence (O75874 whole entry R132H, stated change not applied): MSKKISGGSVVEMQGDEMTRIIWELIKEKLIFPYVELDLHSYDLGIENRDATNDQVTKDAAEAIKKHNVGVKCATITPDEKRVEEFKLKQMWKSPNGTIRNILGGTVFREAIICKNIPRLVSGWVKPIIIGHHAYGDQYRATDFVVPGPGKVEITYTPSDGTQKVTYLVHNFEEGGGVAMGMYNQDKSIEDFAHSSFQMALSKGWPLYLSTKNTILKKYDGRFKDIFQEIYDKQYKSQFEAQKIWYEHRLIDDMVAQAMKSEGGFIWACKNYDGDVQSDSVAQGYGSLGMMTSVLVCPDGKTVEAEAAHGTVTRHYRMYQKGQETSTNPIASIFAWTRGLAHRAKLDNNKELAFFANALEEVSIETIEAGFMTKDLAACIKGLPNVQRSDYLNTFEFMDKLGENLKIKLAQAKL
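IDH1-R132H (0.5 ug/mL dispensed) in pH 7.5 Tris buffer was preincubated 30 min with compound, then given a substrate mix of 0.016 mM NADPH and 2 mM alpha-KG for 80 min at room temperature; remaining NADPH was read by diaphorase/resazurin fluorescence.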
LDHA inh = blocks human lactate dehydrogenase A; activity change, % (values are at about 110 or 230 µM); purified LDHA, NADH/diaphorase-resazurin fluorescence; hits give low values; P00338; hit rate 0.15% among 480,000; AID 1347041; in the data active = activity change below about -30%; inconclusive = mostly about -25% to -30%;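 note: plate controls were DMSO wells for no effect and wells without enzyme for full effect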
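Remaining NADH was detected by diaphorase (0.133 mg/mL) converting 37 µM resazurin to fluorescent resorufin, read at 0 and 20 minutes. The preceding 5-minute room-temperature reaction used 2 nM LDHA, 0.2 mM sodium pyruvate and 0.06 mM NADH at pH 7.4.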
FUS yeast rescue = suppressors of FUS proteinopathy in yeast; S. cerevisiae FUS-expressing, growth rescue, OD600, 24 h; Potency, µM (titrated, usually from 76.6 µM), actives largely listed as activators; hit rate 0.24% among 390,000; AID 1347120;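 note: potency is the fitted concentration of half-maximal effect; plate controls were DMSO vehicle for no effect and reference control for full effect; nearly all actives have a fitted effect of over 55% in size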
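Yeast FUS proteinopathy model; galactose-induced FUS (2%), starting OD 0.005. Cpds in dilution series, 24hr, 30C, 99% humidity. Abs 600 nm growth. Pos ctrl CP55940 (top 92uM final); neg ctrl DMSO.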
aSyn rescue = rescues yeast growth from alpha-synuclein toxicity; Yeast expressing alpha-synuclein, growth rescue, BacTiter-Glo, 24 h; Potency, µM (top dose mostly 46.1 µM), for inactives: at the highest dose growth rescue (activation), hits mostly activators; hit rate 0.14% among 370,000; note: potency is the fitted concentration of half-maximal effect; % of control where 0% means no effect; nearly all actives have a fitted effect of over 65% in size
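Readout is rescue of growth in alpha-synuclein-expressing yeast, so inhibitors of toxicity appear as activators. Growth after 24 hr at 30 deg C in galactose medium is quantified by luminescence.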
TDP-43 yeast inh = TDP-43 toxicity inhibition in yeast; AID 652104; Potency, µM (titrated, usually from 46.1 µM), without a hit: top-dose growth rescue (activation), most hits filed as activators; TDP-43 expressing yeast growth rescue, BacTiter-Glo, 24 h; hit rate 1.8% among 410,000; note: potency is the fitted concentration of half-maximal effect; % of control where 0% means no effect; nearly all actives have a fitted effect of over 50% in size
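Luminescence from BacTiter-Glo reports growth of TDP-43-expressing yeast after 24 hr at 30 deg C with compound. Cells were raffinose-pregrown to mid-log, then seeded in galactose medium at OD600=0.02.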
* hit, by the source's call; i = inactive; ? = inconclusive; nt = no result given; [ ] = another dose, or the depositor's remark. Only some compounds are listed: those with a hit (about 2% of all), similar ones and a draw of the others. Unless noted, calls come from the whole dose curve; as a rule, active = well fitted curve in the direction sought with a large enough effect; inconclusive = small, poorly fitted or top-dose-only effect, or another doubt; inactive = no such curve, though single readings can be large; an effect the other way counts as inactive or inconclusive.

SMILES	Abeta yeast res	mIDH1 inhibitor	LDHA inh	FUS yeast rescue	aSyn rescue	TDP-43 yeast inh
COc1cc(C2CC(=O)Oc3c2c(=O)[nH]c2ccccc32)cc2c1OCO2 (stereo not given)	nt	nt	-37.7*	nt	nt	nt
Cc1ccc(NC(=O)Cc2ccc(-c3ccccc3)cc2)nc1	?	-2.7%	-12.3	i	6.6%	7.08µM*
O/N=C/c1ccnc(SCc2ccc(Cl)cc2)n1	i	6.2%	0.9	i	0.6%	10µM*
Cc1nc(-c2ccccc2)c(-c2ccccc2)s1	nt	nt	0.3	nt	nt	nt
Nc1c2c(=O)oc(-c3ccccc3)cc2nn1-c1ccccc1	i	2.5%	-2.1	i	25.5%	14.1µM*
CC(C)N1C2OC(C3OC4C(O3)N(C(C)C)S(=O)(=O)N4C(C)C)OC2N(C(C)C)S1(=O)=O (stereo not given)	i	-1.1%	-7.5	i	7.08µM*	?
CCOC(=O)/C=C/SC(S/C=C/C(=O)OCC)=C(C#N)C(N)=O	nt	nt	10.6	nt	nt	nt
COc1ccc(O)c(/C=N/n2c(-c3ccco3)csc2=Nc2cccnc2)c1	i	2.4%	-7.0	nt	-7.6%	14.1%
COc1ccc(C(=O)c2sc3nc4c(c(C(F)(F)F)c3c2N)CN(C(C)=O)CC4)cc1OC	i	7.9%	2.8	i	4.7%	9.4%
CC1(C(=O)NS(=O)(=O)c2ccccc2)CCN1C(=O)C1(c2ccc(Cl)cc2)CCC1 (stereo not given)	i	nt	-5.9	i	7.9%	0.0%
Cc1ccc(-c2onc(C)c2C)cc1S(=O)(=O)N1CCCCC1	i	4.1%	-0.1	i	nt	22.4µM*
O=C(NCCCc1ccccc1)c1nn(-c2ccccc2)nc1CO	i	11.9%	1.5	i	nt	27.2%
C#CCSc1nccc(-c2nn(-c3ccc(C)cc3)ccc2=O)n1	i	7.7%	1.7	35.5µM*	5.5%	-15.0%
Cc1oc(-c2ccccc2)nc1C(=O)N1CCN(c2ccc(F)cc2)CC1	i	-1.7%	-2.3	i	1.8%	11.2µM*
CSc1ccc(-c2nc3ncccn3c2Nc2ccccc2)cc1	nt	nt	-22.5	nt	nt	nt
CCNC(=O)N1c2ccc(OC)cc2C(C)=CC1(C)C	i	8.0%	34.1	i	-9.5%	12.6µM*
Cc1ccc2c(c1)-c1nc(SCC(=O)Nc3cc(F)ccc3C)ncc1S(=O)(=O)N2C	nt	nt	-14.3	nt	nt	nt
CCCC(=O)Nc1oc2c(C)cccc2c(=O)c1-c1ccc(OC)c(OC)c1	nt	nt	6.6	nt	nt	nt
C#CCOCCOCCOCCNc1nc(N2CCN(C(=O)CCCCCCCCCCNC(=O)[C@H]([C@@H](C)CC)n3cc(CCCCN=C(N)N)nn3)CC2)nc(N2CCN(C(=O)CCCCCCCCCCNC(=O)[C@H](CCCCN)n3cc(C)nn3)CC2)n1	i	5.8%	-1.1	11.2µM*	-49.0%	-79.0%
CC(OC(=O)CSc1ccc([N+](=O)[O-])cc1)C(=O)NCc1ccco1 (stereo not given)	i	3.3%	-1.4	i	-0.1%	19.0%
CCCCCCn1c(=O)n2n(c1=O)[C@@H]1CN(S(=O)(=O)c3ccc(C)cc3)C[C@]1(O)[C@@H](OC(=O)NCc1ccc(OC)c(OC)c1)C2	i	9.9%	-4.2	22.4µM*	10.6%	0.0%
Cc1nn(C)cc1CN(C)C(=O)CC12CC3CC(CC(C3)C1)C2	i	2.3%	0.3	nt	-1.2%	22.4µM*
COc1ccccc1NC(=O)Cc1ccc(-c2ccccc2)cc1	i	1.8%	-1.3	i	-12.1%	15.8µM*
CCOc1c(Cl)cc(Cl)cc1CNCc1ccncc1	nt	nt	1.5	nt	nt	nt
CCCCOC(=O)c1ccc(OC(=O)c2cccnc2)cc1	i	0.1%	-0.2	i	3.8%	12.6µM*
SMILES	Abeta yeast res	mIDH1 inhibitor	LDHA inh	FUS yeast rescue	aSyn rescue	TDP-43 yeast inh
COC(=O)c1sccc1S(=O)(=O)N(CC(=O)Nc1ccccc1C)c1ccc(Cl)cc1	i	8.4%	-4.9	31.6µM*	nt	-9.6%
O=C(Nc1cc(=O)[nH]c2nc(C(F)(F)F)nn12)c1ccccc1Cl	nt	nt	11.9	nt	nt	nt
CC(=O)Oc1ccc2c(=O)oc(-c3ccccc3C)nc2c1	i	-1.3%	-10.9	i	-0.8%	14.1µM*
COc1ccc(/C(N)=N/OC(=O)Cc2ccccc2OC)cc1	i	0.0%	-6.2	i	-0.6%	20µM*
Cc1ccc(CNC(=O)c2cc(-c3ccncc3)nc3ccccc23)cc1	nt	nt	2.9	nt	nt	nt
Cc1ccnc2nc(C(=O)OCCOc3cccc(Br)c3)nn12	?	10.7%	-2.4	i	-13.1%	15.8µM*
O=C(COC(=O)/C=C/c1cccc(C(F)(F)F)c1)NC1CCCCCC1	i	-2.5%	-9.4	i	-0.6%	24.1%
O=C(Nc1cc(C(F)(F)F)ccc1C(=O)O)c1ccccc1Cl	nt	nt	-4.0	nt	nt	nt
COc1cccc(NS(=O)(=O)c2ccc(Br)s2)c1	i	1.9%	-1.1	i	2.6%	?
C[C@@]12C(=O)Nc3cc(F)c(F)cc3C(=O)N1[C@H]1c3ccccc3OC[C@@H]1[C@@H]2c1ccccc1	i	3.6%	-0.5	i	-11.5%	-13.3%
COc1cccc(C(c2sc3nc(-c4ccco4)nn3c2O)N2CCN(c3ccccc3F)CC2)c1 (stereo not given)	i	-12.5%	-4.0	8.91µM*	nt	11.2µM*
COc1ccc(/C=N/NC(=O)c2ccn[nH]2)cc1COc1ccc([N+](=O)[O-])c(C)c1	i	5.8%	-1.1	i	28.6%	25.1µM*
O=C(Nc1ccc(Cl)c(Cl)c1)Nc1ccon1	i	-1.1%	-10.1	i	-31.3%	35.5µM*
CCN1C(=O)/C(=C\c2ccncc2)SC1=Nc1ccc(C)c(C)c1	i	-3.4%	4.2	nt	9.6%	14.1µM*
O=C(CSc1nnc2ccc(-c3cccs3)nn12)NC1CCCC1	nt	nt	3.4	nt	nt	nt
COc1ccccc1-c1nnc(C2CCN(C(=O)c3ccccc3C)CC2)o1	i	-2.6%	-7.2	i	nt	?
COCCN(C(=O)c1cc(-c2ccco2)nc2ccccc12)c1c(N)n(CC(C)C)c(=O)[nH]c1=O	nt	nt	-1.5	nt	nt	nt
COc1cc(C(O)c2nc(-c3cc4ccccc4o3)cs2)ccc1F (stereo not given)	?	nt	-4.7	i	-16.9%	17.2%
O=C(NCCc1csc(-c2ccccc2)n1)c1cccs1	i	0.4%	-8.1	i	-2.0%	?
O=C(Nc1nc(-c2ccc(Cl)cc2)cs1)C1=COCCO1	i	3.5%	-7.6	i	-9.0%	?
N/C(=N\OC(=O)c1cccc(F)c1)c1cccc([N+](=O)[O-])c1	i	0.0%	-12.0	i	-4.3%	?
CC(=O)c1cc(CN2C(=O)c3ccccc3C2=O)cs1	i	4.5%	-4.8	i	20.6%	14.1µM*
COc1cc2ccccc2cc1C(=O)NC1CCCC1	i	22.4%	-0.8	i	0.9%	12.6µM*
CCCCCOC(=O)c1c(C)oc2c1cc(NS(=O)(=O)c1cccs1)c1ccccc12	nt	nt	14.6	nt	nt	nt
CCOc1ccccc1CNC(=O)c1ccc2nc(N3CCOCC3)sc2c1	i	3.7%	-1.6	?	4.8%	18.5%
C[C@H](CO)N1C[C@H](C)[C@@H](CN(C)Cc2ccc(-c3ccccc3)cc2)Oc2c(NS(=O)(=O)c3ccccc3)cccc2C1=O	i	2.2%	1.4	22.4µM*	17.0%	10.7%
COc1ccc(-c2coc3c(C(=O)NC4CCCCC4)cccc23)c(C)c1	i	nt	-8.2	i	1.8%	18.7%
